Experimental findings from PubChem BioAssay AID1030 (National Center for Advancing Translational Sciences (NCATS), 2008) are described below.

“And” between values parts separate entries of the source, which are not always exact repeats. Equal values may be shown once. About 16,000 (7.3%) of roughly 220,000 compounds were called active. Where a call stands in place of a potency, no number is given. About 25% were inconclusive and are not listed. This excerpt belongs to a sample that is enriched for actives. Values without a mark were called inactive. Calls come from the whole dose curve; as a rule, active = well fitted inhibition curve with a large enough effect (not every such curve was filed as active); inconclusive = small, poorly fitted or top-dose-only effect, or another doubt; inactive = no such curve, though single readings can be large or run the other way.
Potency is the fitted concentration of half-maximal effect.

The target of this assay is Aldehyde dehydrogenase 1A1 (Homo sapiens) (UniProt P00352). Nature of the assay: qHTS Assay for Inhibitors of Aldehyde Dehydrogenase 1 (ALDH1A1). Conditions: Purified ALDH1A1, NADH fluorescence, propionaldehyde substrate; series mostly up to 75.3 µM. (qHTS replaces the single test concentration by a dilution series.)
Chain of Aldehyde dehydrogenase 1A1 (Homo sapiens) (P00352 whole entry, looked up): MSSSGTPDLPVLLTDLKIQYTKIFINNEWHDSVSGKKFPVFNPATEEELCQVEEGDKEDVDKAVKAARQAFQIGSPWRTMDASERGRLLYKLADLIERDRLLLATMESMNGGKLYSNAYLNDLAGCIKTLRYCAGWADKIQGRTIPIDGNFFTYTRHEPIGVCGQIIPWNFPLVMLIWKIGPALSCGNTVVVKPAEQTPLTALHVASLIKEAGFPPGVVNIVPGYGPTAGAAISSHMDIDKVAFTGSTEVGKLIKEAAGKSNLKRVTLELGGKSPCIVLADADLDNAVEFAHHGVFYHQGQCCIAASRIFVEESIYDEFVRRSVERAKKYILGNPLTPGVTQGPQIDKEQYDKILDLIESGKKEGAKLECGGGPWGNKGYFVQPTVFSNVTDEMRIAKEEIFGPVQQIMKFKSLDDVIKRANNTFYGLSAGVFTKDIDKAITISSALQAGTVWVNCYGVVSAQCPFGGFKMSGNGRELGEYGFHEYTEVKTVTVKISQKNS
On to `Cc1ccc(C(=O)N/C(=C/c2cccs2)C(=O)NCC2CCCO2)cc1` (configuration not stated), for which the Potency entry was “inactive”.

For the compound `O=C(NNc1cc(Cl)ccc1Cl)c1cccnc1Cl`, the Potency entry was “inactive”.

Take `Cc1ccccc1CN(c1ccc(C(=O)NCC2CCCO2)cc1)S(C)(=O)=O` (configuration not stated): the Potency entry was “inactive”.

In the case of `O=C(CN1C(=O)CCC1=O)Nc1ccc(S(=O)(=O)N2CCOCC2)cc1`, the Potency result was “inactive”.

With `O=C(CCC(=O)N1CCN(S(=O)(=O)c2ccccc2)CC1)NC1CCCc2ccccc21` (configuration not stated), the Potency entry is “inactive”.

`N#Cc1ccc(COC(=O)Cn2nnc(-c3ccccc3)n2)cc1`: the Potency entry is “inactive”.

With `O=C1N(Cc2ccc3c(c2)OCO3)c2ccccc2C1(O)c1c[nH]c2ccccc12` (configuration not stated), the Potency is 3.16 µM (active).

`COc1ccc(OCCCC(=O)NCCc2ccccc2)cc1`: the Potency entry was “inactive”.

On to `CCC(C)(C)NC(=O)CN(C(=O)CCC(=O)Nc1cc(C)ccn1)c1ccc2c(c1)OCCO2`, for which the Potency entry was “inactive”.

Consider `CCn1cc(/C=C2/SC(=S)NC2=O)c(C)n1`, for which the Potency entry was “inactive”.

Take `Cc1nc(-c2ccccc2)sc1C(=O)/C=C/c1ccccc1`: the Potency is 3.55 µM (active).

Take `CCC(=O)N1CCC(C(N)=O)(N2CCCCC2)CC1`: the Potency entry was “inactive”.

As to `CC(=O)c1cc(C#N)c(N2CC(C)OC(C)C2)nc1C` (configuration not stated), the Potency result is “inactive”.

As to `COc1ccc(CC(=O)NC(C)CCc2ccccc2)cc1` (configuration not stated), the Potency is 2.51 µM (active).

Consider `Cn1nnc2cc(C(=O)NCCC3=CCCCC3)ccc21`, for which the Potency entry was “inactive”.

For `COC(=O)c1ccccc1NC(=O)c1ccccc1NS(C)(=O)=O`, the Potency entry was “inactive”.

As for `COc1ccc(-c2nc3c(c4c2C[C@H](c2ccccc2)OC4)CN(S(=O)(=O)c2c(C)noc2C)CC3)c(C)c1`, the Potency was 0.447 µM (active).

Turning to `OCCC1CN(Cc2cccc(O)c2)CCN1CCc1ccccc1` (configuration not stated), the Potency result is “inactive”.

On to `CS(=O)(=O)N1CCC(C(=O)N2CCN(c3ccccc3)CC2)CC1`, for which the Potency entry is “inactive”.

In the case of `COc1cccc(Cn2c(=O)c(C)nc3cnc(Oc4ccccc4)nc32)c1`, the Potency result is “inactive”.

Turning to `O=C1C[C@@H](O)[C@@H](O)[C@H]2[C@@H]3C(=O)N(Cc4ccc5c(c4)OCO5)C(=O)[C@@H]3CC[C@H]12`, the activity, negative = inhibition is -12% [at 13.5 µM] and -15.2% [at 13.5 µM].

Take `S=C(NCCCc1cnc[nH]1)NCCCN(Cc1ccc(Cl)c(Cl)c1)c1ccc(Br)cn1`: the Potency result is “inactive”.

In the case of `COc1ccc2nc(NC(=O)[C@@H]3CCCN3C(=O)c3cccs3)sc2c1`, the Potency entry was “inactive”.

For the compound `CN(C)C(=O)c1nc2ccc(Cl)cn2c1CN1CCN(c2ncccn2)CC1`, the Potency result is “inactive”.

As for `COc1ccc(CN(C)Cc2nc3cc(OC)c(OC)cc3c(=O)[nH]2)c(OC)c1`, the Potency result was “inactive”.

With `OCCC#Cc1ccc(CN2CCN(Cc3ccsc3)C(CCO)C2)cc1` (configuration not stated), the Potency entry is “inactive”.

`COc1ccc(CCNC(=O)COC(=O)Cc2cc(OC)c(OC)c(OC)c2)cc1`: the Potency entry is “inactive”.

Take `COc1ccc(OC)c(Cc2nnc(CCC(=O)NC3CCCC3)o2)c1`: the Potency entry is “inactive”.

For `COc1ccccc1NC(=O)C1=C(C)NC2=C(C(=O)CCC2)C1c1ccc(C)o1` (configuration not stated), the Potency entry was “inactive”.

For the compound `Cc1ccc(NC(=O)C(=O)NCC2CCN(C(=O)c3cccc([N+](=O)[O-])c3)CC2)cc1`, the Potency result is “inactive”.

`CCOC(=O)N1CCN(CC(=O)c2c(C)[nH]c3ccccc23)CC1`: the Potency was 11.2 µM (active).

Turning to `CCCCOc1ccc(C(=O)NCc2ccncc2)cc1`, the Potency result was “inactive”.

For `CCOC(=O)c1sc2nc(C)nc(Nc3ccc(OC)c(OC)c3)c2c1C`, the Potency entry was “inactive”.

With `CSc1nnc(SCc2nc3sc(C(=O)O)c(C)c3c(=O)[nH]2)s1`, the Potency was 7.08 µM (active).

As to `CCN(CC)C(=O)C(=O)Nc1cccc(Br)c1`, the Potency entry was “inactive”.

Take `Cc1cc(C)c(NC(=O)c2oc3ccccc3c2COc2ccccc2)c(C)c1`: the Potency result was “inactive”.

On to `CC1=C(C(N)=O)C(c2sccc2C)n2nnnc2N1` (configuration not stated), for which the Potency is 20 µM (active).

On to `COc1ccc(C)cc1NC(=O)CSc1ccc(Cl)cc1`, for which the Potency result is “inactive”.

In the case of `CCOc1ccc2nc(/N=C/c3nc(-c4ccccc4)oc3O)sc2c1`, the Potency result was “inactive”.

Consider `O=C(CSc1nnnn1C1CCCC1)Nc1ccc2c(c1)OCCO2`, for which the Potency is 6.31 µM (active).

On to `COc1cccc(NC(=S)N(CCc2c(C)[nH]c3ccccc23)Cc2ccco2)c1`, for which the Potency result was “inactive”.

As to `COc1ccnc(Oc2ccccc2)c1-c1ncn[nH]1`, the Potency result was “inactive”.

Consider `Cc1c(O)c(Br)c(C)c(O)c1Br` (tested in a mixture with another compound), for which the Potency is 1.12 µM (active).

`COc1ccccc1N(CC(=O)Nc1ccc(C(F)(F)F)cc1)S(C)(=O)=O`: the Potency result was “inactive”.

For `Cc1cc(C)nc(/N=C2\NC(=O)CC(C(=O)O)N2c2ccc(Cl)cc2Cl)n1` (configuration not stated), the Potency result was “inactive”.

On to `Cc1cc(NC(=O)CN2C(=O)NC(C)(CCc3ccccc3)C2=O)no1` (configuration not stated), for which the Potency result is “inactive”.

As to `CCOC(=O)CN1C(=O)N[C@@H](c2ccc(Br)cc2)C(C(C)=O)=C1C`, the Potency entry is “inactive”.

For the compound `CCOC(=O)Cn1c(N)c(C(=O)OC)sc1=S`, the Potency result is “inactive”.

Turning to `COc1ccc(C(=O)C2CCCN(C(=O)c3cc4nc(C)cc(C)n4n3)C2)cc1F` (configuration not stated), the Potency entry is “inactive”.

As for `Cc1c(NC(=O)Nc2ccccc2)cccc1[N+](=O)[O-]`, the Potency result was “inactive”.

With `O=C(c1ccccc1)c1ccc2nc(N3CCCCC3)c3nncn3c2c1`, the Potency was 12.6 µM (active).

For `COC(=O)C1(C(C)=O)CC2=CC[C@H]3C(=O)N(c4ccccc4)C(=O)[C@H]3[C@@H]2Cc2ccccc2[C@@H]1C[N+](=O)[O-]` (some centres not stated), the Potency entry is “inactive”.

For the compound `Cc1ccc(S(=O)(=O)N(C)CC(=O)OCC(=O)N2CC(=O)Nc3ccccc32)cc1`, the Potency entry is “inactive”.

Take `Cc1ccc(-n2nc3cc(Cl)c(NC(=O)c4ccco4)cc3n2)cc1`: the Potency entry was “inactive”.

Regarding `CN1CCC(=NNC(=O)c2ccc(N(Cc3ccc(Cl)cc3)S(C)(=O)=O)cc2)CC1`, the Potency was 8.91 µM (active).

Turning to `O=C(N/N=C/c1ccco1)c1ccc(NC(=O)C2CC2)cc1`, the Potency result was “inactive”.

As to `COc1ccc(C(c2nnnn2Cc2cccs2)N2CCN(c3ccccc3)CC2)cc1OC` (configuration not stated), the Potency is 2 µM (active).

As for `Cc1cccn2c(CN(C)C3CCCc4ccccc43)c(C(=O)N3CCOCC3)nc12` (configuration not stated), the Potency entry was “inactive”.

For `CC(C)(C)N(Cc1ccccc1)C(=O)COC(=O)CCc1c[nH]c2ccccc12`, the Potency result is “inactive”.

As for `CC(NC(=O)c1ccc(N2CCNCC2)c([N+](=O)[O-])c1)C12CC3CC(CC(C3)C1)C2` (configuration not stated), the Potency result is “inactive”.

On to `COc1ccc(S(=O)(=O)N(C)C)cc1NC(=O)CSc1ncccn1`, for which the Potency entry is “inactive”.

Regarding `O=C(CN1C(=O)/C(=C\c2ccccc2F)SC1=S)Nc1nc2ccccc2s1`, the Potency entry is “inactive”.

As for `COc1ccc(C(=S)Nc2ccccc2)cc1`, the Potency entry is “inactive”.

Turning to `Cc1ccc(OCCCn2c(=O)oc3ccccc32)cc1`, the Potency entry is “inactive”.

In the case of `COc1ccc2c(c1)CCC/C2=N\OC(=O)c1ccccc1F`, the Potency entry is “inactive”.

As for `Cc1occc1C(=O)N1CCCc2ccccc21`, the Potency is 31.6 µM (active).

Regarding `O=C(NCCc1c[nH]c2ccccc12)c1cc2ccccc2oc1=O`, the Potency entry was “inactive”.

In the case of `COc1ccc(/C=N/NC(=O)c2cccc(C(F)(F)F)c2)cc1`, the Potency result was “inactive”.

With `O=C(c1cccc(C(=O)N2CCN(c3ccc(F)cc3)CC2)c1)N1CCN(c2ccc(F)cc2)CC1`, the Potency result was “inactive”.

Consider `O=S(=O)(Cc1noc(-c2ccc(OC(F)(F)F)cc2)n1)c1ccc(F)cc1`, for which the Potency entry was “inactive”.

On to `CC1(C)OC(=O)C(=CNC(CO)C(=O)O)C(=O)O1` (configuration not stated), for which the Potency entry is “inactive”.

For `O=C(Nc1ccc(F)cc1)C1CCN(C(=O)c2ccc([N+](=O)[O-])cc2)CC1`, the Potency result was “inactive”.

As to `CS(=O)(=O)N(CC(=O)N1CCCC1)Cc1ccccc1`, the Potency entry was “inactive”.

As for `COc1ccc(C(=O)NC2CCN(C(=S)Nc3ccccc3)CC2)cc1`, the Potency entry is “inactive”.

Consider `C=CCC1CCC(=O)N2CCCC12` (configuration not stated), for which the activity, negative = inhibition was 9.92% [at 120 µM].

As for `CCn1cc(C(=O)N2CCN(C3CCCCC3)CC2)c2cc(OC)c(OC)cc2c1=O`, the Potency result is “inactive”.

Consider `CCC(C(=O)Nc1ccc(C(C)C)cc1)c1ccccc1` (configuration not stated), for which the Potency result is “inactive”.

Take `Cc1noc(C)c1-c1nc(CSc2ccc(Cl)cc2)no1`: the Potency result was “inactive”.

As to `COCCN(C(=S)Nc1ccccc1OC)C1CCN(C(C)C)CC1`, the Potency result is “inactive”.

As for `CCOc1cc(/C=N/O)cc(Br)c1OC`, the Potency result was “inactive”.

On to `CCOc1ccccc1N=C1NC(=O)CS1`, for which the Potency entry is “inactive”.

With `O=C(Nc1ccc(Cl)cc1)c1ccsn1`, the Potency entry is “inactive”.

`CCOn1c(=O)c(=O)n(O)c2ccccc21`: the Potency entry was “inactive”.

With `Cc1nc(N)c(Br)c(C)c1Br`, the Potency entry was “inactive”.

For the compound `Cn1c(/C(C#N)=C2/CCCCCN2)nc2ccccc21`, the Potency was 17.8 µM (active).

Consider `Cc1ccc(CCNC(=O)C2CCN(S(=O)(=O)N3CCCC3)CC2)cc1`, for which the Potency is 12.6 µM (active).

For the compound `CCOCCCNC(=O)C(NC(=O)Cc1c[nH]c2ccccc12)c1ccc(OC)cc1` (configuration not stated), the Potency entry is “inactive”.

As to `Cc1cc(C)cc(NC(=S)NCCCN2CCOCC2)c1`, the Potency result is “inactive”.

Take `Cc1cc2ccccc2n1CCC(=O)O`: the Potency entry was “inactive”.

On to `COCCOC(=O)c1sc(=S)n(CCOC)c1N`, for which the Potency is 10 µM (active).

For `O=C(NCCOc1ccccc1F)Nc1ccc(Br)cc1`, the Potency result is “inactive”.

For `Cc1ccc(/C=N/NC(=O)COc2ccccc2-c2ccccc2)cc1`, the Potency result was “inactive”.

As for `Clc1ccc(CSc2nnc3c(n2)[nH]c2ccccc23)cc1`, the Potency entry was “inactive”.

As for `COc1ccc(NC(=O)COC(=O)c2ccncc2)c(OC)c1`, the Potency entry was “inactive”.

With `CC(Sc1nc2cc(Cl)ccc2s1)C(=O)Nc1ccc2c(c1)OCO2` (configuration not stated), the Potency result is “inactive”.

With `COc1ccc(NS(=O)(=O)c2cc(NC(=O)CC(=O)c3ccc([N+](=O)[O-])cc3)ccc2C)cc1`, the Potency result was “inactive”.

Consider `O=C(OCc1cc(Cl)ccc1OC(F)F)c1cccnc1`, for which the Potency entry is “inactive”.

Turning to `CCCCCC(=O)Nc1ccc(C(=O)N/N=C/c2ccc([N+](=O)[O-])cc2)cc1`, the Potency entry was “inactive”.

With `CSc1nc2sc3c(c2c(=O)[nH]1)CCc1ccccc1-3`, the Potency entry was “inactive”.

`Oc1ccc(N=Nc2nccs2)c(O)c1`: the Potency result was “inactive”.

For `C=CCn1c(Oc2ccc(C(=O)OC)cc2)nc2c1c(=O)n(C)c(=O)n2C`, the Potency result is “inactive”.

As for `COc1ccccc1NC(=S)N1CCC(NC(=O)C23CC4CC(CC(C4)C2)C3)CC1`, the Potency result is “inactive”.

With `O=C(Nc1ccccc1Cc1ccccc1)c1ccc2c(c1)SC1=NS(=O)(=O)CCN12`, the Potency was 7.94 µM (active).

Turning to `CCc1c(C)sc(NC(=O)/C=C/c2ccc3c(c2)OCO3)c1C(=O)OC`, the Potency result was “inactive”.

`CCOC(=O)N1CCN(Cc2nc(N)nc(Nc3ccc(C)cc3)n2)CC1`: the Potency entry was “inactive”.

As for `Fc1ccc(Cn2nnnc2C(c2cccs2)N2CCCCCC2)cc1` (configuration not stated), the Potency is 7.94 µM (active).

Consider `CCCCn1c(SCC(=O)NCCc2ccc(OC)c(OC)c2)nc2c1c(=O)n(C)c(=O)n2C`, for which the Potency result was “inactive”.
